High-throughput results from PubChem.
Rows were chosen to be rich in hits. Some 21% of all compounds tested hit in one or more screens of this group.
Pf growth 96h: P. falciparum growth inhibition at 96 hour, primary screen for plastid delayed-death inhibitors | P. falciparum luciferase reporter growth, 96 h | Potency, µM (titrated, usually from 28.7 µM), inactives show at the top dose activity change, negative = inhibition, hits mostly inhibitors | 6.9% of 320,000 active | AID 504834; further: potency means the concentration at half of the fitted maximal effect; on the % scale 0 is the no-effect control and ±100 the full control effect
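Cell-based qHTS: luciferase-tagged P. falciparum in erythrocytes (2% hematocrit, 0.05% parasitemia final) incubated with compounds for 96 hours, 37 C, 5% CO2; luciferase detection reagent then added and luminescence measured.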
Cycloheximide cs: affects cycloheximide protein synthesis inhibition readout, counter-screen | cell reporter, cycloheximide protein synthesis inhibition counterscreen | max response, % | 12% of 300,000 active | AID 2314; in the data active means max response mostly above about 13%, no sharp cut-off; inactive means mostly below about 14%; further: read at 38.3 µM for the half of the compounds with a filed dose; 0% is about no effect
Shiga toxin inh: inhibitors of Shiga toxin in Vero cells | inhibition, % at 38.7 µM | 9.2% of 290,000 active | Vero cells, Shiga toxin protein synthesis inhibition reporter; in the data active means inhibition mostly above about 28%, no sharp cut-off; inactive means mostly below about 43%; further: 0% is about no effect
HCV inh: inhibitors of hepatitis C virus infection; Huh7.5.1 HCVcc-Cre infection, luciferase reporter, 44 h; 3.4% of 340,000 active; Potency, µM (series often up to 41.8 µM), for the others: at the highest dose activity change, negative = inhibition, most hits filed as inhibitors; further: potency means the concentration at half of the fitted maximal effect; on the % scale 0 is the no-effect control and ±100 the full control effect
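1,000 cells/well; 4 h culture; + compound; + HCVcc-Cre (~0.5 moi); 44 h; luciferase substrate, RT 15 min; read 15 sec.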
AMA1-RON2 inh: AMA1-RON2 (P. falciparum) interaction inhibition. AlphaScreen AMA1-biotinylated RON2 peptide binding. Potency, µM (top dose mostly 58.2 µM), inactives show at the highest dose activity change, negative = inhibition, actives largely listed as inhibitors. 0.2% of 360,000 active;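 further: potency means the concentration at half of the fitted maximal effect; 0% = vehicle wells and -100% = peptide control; nearly all actives have a fitted effect of over 45% in size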
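AMA1 (3D7) with his tag at 25 nM final met compounds first, then biotinylated RON2 peptide at 25 nM; detection used donor plus acceptor beads, 10 µg/mL apiece, read by AlphaScreen after 30 min at room temperature.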
Pf growth 48h: inhibits P. falciparum growth in the first generation, 48 h; P. falciparum luciferase growth in erythrocytes, 48 h; Potency, µM (highest dose often 28.7 µM), without a hit: at the highest dose activity change, negative = inhibition, hits mostly inhibitors; 5.9% of 310,000 active; AID 504832; further: potency means the concentration at half of the fitted maximal effect; on the % scale 0 is the no-effect control and ±100 the full control effect
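Compounds are pin-transferred into medium, infected erythrocytes (2% hematocrit, 0.1% parasitemia final) are added, and plates sit one parasite generation at 37 C in 5% CO2. Detection reagent is then added and luminescence measured.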
Active calls of the source: *; u = inconclusive; x = not tested or not shown; [ ] = remark or other dose. Unless noted, the call rests on the fitted dose curve; in most records, active means well fitted curve in the direction sought with a large enough effect; inconclusive means small, poorly fitted or top-dose-only effect, or another doubt; inactive means no such curve, though single readings can be large; an effect the other way counts as inactive or inconclusive.

SMILES | Pf growth 96h | Cycloheximide cs | Shiga toxin inh | HCV inh | AMA1-RON2 inh | Pf growth 48h
CCn1c(SCC(=O)Nc2cccc(OC)c2)nc2c(c1=O)SCC2 | u | x | x | 2% | 6% | -16%
Cc1ccc(C(=O)Nc2nc(-c3ccc(F)cc3)cs2)o1 | 0% | 42* | 92* | 0% | 14% | -12%
COC(=O)C(Cc1ccc(O)cc1)N1Cc2ccccc2C1=O (configuration not stated) | 127% | 41* | 42* | 0% | 15% | 80%
COc1ccc(C(=O)NNC(=O)C(=O)Nc2cccc3ccccc23)cc1 | u | -11 | -5 | 11% | 110% | 23%
O=C(NCc1ccccc1)c1ccc(-c2ccc(F)cc2)o1 | x | 25* | 59* | u | -13% | 12%
CC(C)c1ccc(S(=O)(=O)c2cc3cc(Br)ccc3oc2=O)cc1 | 44% | -1 | 2 | 6% | 12%[2.32 µM] | 17%
COc1ccc([C@H]2CC(=O)C[C@@H](CCn3cc(-c4ccccn4)nn3)O2)cc1 | x | x | x | x | -24% | x
Cn1c(=O)[nH]c(=O)c2c1nc(N1CCCCCC1)n2CCSc1nc2ccccc2o1 | 34% | 0 | -3 | 14% | 8% | 31%
COc1ccc(C(=O)NCCN2CCOCC2)cc1S(=O)(=O)Nc1ccc(C)cc1 | -23% | x | x | -6% | 5% | -3%
CN(Cc1ccc2nsnc2c1)C(=O)C1CCC(=O)N(CCc2ccccc2)C1 (configuration not stated) | x | x | x | x | 13% | x
CC[C@]12c3[nH]c4cc(-c5ccco5)ccc4c3CCN1C(=O)[C@@H](CC(=O)NC/C=C(\C)CCC=C(C)C)C[C@@H]2C(=O)N1CCN(C(=O)C2CC2)CC1 | x | x | x | 16µM* | -28% | x
O=C(Nc1cccc(Cl)c1)N1CCN(c2ncccn2)CC1 | -20% | 14* | 16 | 2% | 4% | 0%
CC(C)(C)Nc1nc(NCc2cccnc2)nc(N2CCOCC2)n1 | u | -3 | -6 | -17% | 35% | 5.2µM*
Cc1ccc(CNC(=O)c2ccc(N3CCC4(CC3)CC(c3cccc(Br)c3)=NO4)c(NC(=O)c3c(Cl)cccc3Cl)c2)cc1 | 9.3µM* | x | x | 8% | -1% | 5.9µM*
CCCS(=O)(=O)NC(=O)C1(C)CCN(C(=O)c2ccc(C(F)(F)F)nc2C)C1 (configuration not stated) | x | x | x | x | -12% | x
NC(=O)c1c(NC(=O)C2CCCO2)sc2c1CCCC2 (configuration not stated) | 155% | 38* | 56* | -3% | 6% | 139%
CSCCNC(=O)c1ccc(C(C)(C)C)cc1 | 5% | 28* | 92* | 4% | 2% | 84%
C/C(=N\N=c1/scc(C)n1Cc1ccco1)c1cccc([N+](=O)[O-])c1 | u | 18* | 24 | u | 7%[2.32 µM] | -29%
COc1ccc(NC(=S)NCCc2c(C)[nH]c3ccc(OC)cc23)cc1 | -1% | -5 | -11 | -22% | -18% | u
c1ccc(C2=Nc3ccccc3OC2)cc1 | u | 21* | 43 | -4% | -14% | x
COc1ccccc1/C=C/C(=O)OCC(=O)NC(=O)NC1CCCC1 | x | x | x | -6% | 3% | x
COc1cccc(N2CCN(C(=O)c3ccc(CSc4nc5ccncc5[nH]4)cc3)CC2)c1 | 53% | -2 | -8 | u | u | u
Clc1ccc(CN2CCN(/N=C/c3ccco3)CC2)cc1 | 29% | 19* | 17 | 0% | u | u
CCCc1n[nH]c2c1/C(=N/O)CC(c1ccccc1)C2 (configuration not stated) | u | 12 | 19 | -19% | -3% | u
CCOC(=O)c1cc2nc(Nc3ccc(OC)cc3)sc2s1 | 11% | 14* | 58* | u | -3% | 3%
Cc1cccc(NC(=O)C2(c3ccccc3)CC2(Cl)Cl)c1 (configuration not stated) | u | 3 | 13 | -26% | 0% | u
CCOC(=O)c1nnn(CC(=O)N2N=C(c3cccc4ccccc34)CC2c2ccccc2)c1C(=O)OCC (configuration not stated) | u | -3 | -2 | -16% | 9% | 9.3µM*
CC1CN(CCCCOc2ccc3ccccc3c2)CC(C)O1 (configuration not stated) | 140% | 22* | 21 | 4% | -5% | 12%
Cc1cc(=O)oc2c3c(cc(OCC(=O)NC(C)C)c12)OC(C)(C)CC3 | u | -4 | -8 | u | 9% | 9.3µM*
